WT yeast gro inh: growth inhibition of WT yeast, mitochondrial fusion screen; mitochondrial fusion phenotypic screen, WT strain; inhibition, % at 10 µM; 190,000 tested, 2.1% active; AID 1362; in the data active means inhibition above about 58%; tested in S. cerevisiae
m-calpain inh: blocks pig calpain II enzyme activity; purified calpain II, fluorogenic peptide substrate, 30 min; inhibition, % at 16 µM; 220,000 tested, 0.37% active; AID 1236;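 active means inhibition above about 50%, limit read from the data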
Lmaj promast: Leishmania major promastigote growth inhibition; inhibition, % at 10 µM; 200,000 tested, 9% active; AID 1063; Leishmania major promastigotes, resazurin fluorescence viability; in the data active means inhibition above about 50%;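 further: promastigotes grown with compound for 44 hours at 28 °C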
KCC2 mod: modulates chloride dependent transport by human KCC2; Q9H2X9; KCC2 cells, thallium flux FluoZin-2 fluorescence; B-score of Tl+ flux slope (higher = more flux/activation; lower = inhibition) at 10 µM; 190,000 tested, 2.2% active; AID 1456;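 active means thallium flux slope and its plate-corrected score both differing from the plate sample mean at a set confidence after two filtering rounds, in either direction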;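 further: slope of fluorescence scaled to starting intensity during 10 to 20 s after thallium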
ROMK primary: modulators of human ROMK potassium channel. P48048. Tet-inducible ROMK, thallium flux fluorescence; actives lie on both sides. B-score at 10 µM. 130,000 tested, 2% active. AID 1918;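 active means signal ratio slope over the read window, or its plate-corrected B-score, at least 3 SD from the plate mean, either direction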;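 further: B-score of the F/F0 ratio slope over 7 to 12 s after thallium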
Target sequence (P48048 whole entry, looked up): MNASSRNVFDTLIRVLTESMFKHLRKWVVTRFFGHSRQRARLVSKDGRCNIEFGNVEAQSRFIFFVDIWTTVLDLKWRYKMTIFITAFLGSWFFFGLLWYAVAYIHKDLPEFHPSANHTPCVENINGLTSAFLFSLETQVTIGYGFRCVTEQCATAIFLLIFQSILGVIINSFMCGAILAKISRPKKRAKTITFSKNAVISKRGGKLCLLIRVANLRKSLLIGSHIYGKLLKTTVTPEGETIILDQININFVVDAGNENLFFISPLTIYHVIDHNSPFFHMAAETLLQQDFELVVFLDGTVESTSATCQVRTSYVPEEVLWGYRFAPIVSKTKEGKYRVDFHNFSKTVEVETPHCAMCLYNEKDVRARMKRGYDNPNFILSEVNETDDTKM
Numbers without * were called inactive; nt = not tested or not shown. Compounds with a hit are over-represented: about 12% of the library has one in this group of screens.

SMILES | WT yeast gro inh | m-calpain inh | Lmaj promast | KCC2 mod | ROMK primary
Cc1cc(Cl)nc(Cl)c1C(=O)N1CCOCC1 | 9.3 | 3.7 | -5.5 | 1.21 | 0.828
CCCCN(C)C(=O)c1nc2ccccn2c1CN1CCC[C@H]1C(=O)OC | -2.0 | -12.0 | -5.2 | 0.115 | 0.324
O=C(NC(=S)NCCN1CCOCC1)c1ccc(Cl)cc1Cl | 0.9 | -2.4 | 94.5* | -0.205 | nt
CCc1nnc(NC(=O)C2CC(=O)N(Cc3ccccc3)C2)s1 (stereo not given) | -10.2 | -24.3 | -12.4 | 1.39 | -0.196
CCn1nc(C)c(CN2CCc3c([nH]c4ccccc34)C2c2ccc(F)c(OC)c2)c1C (stereo not given) | 34.0 | -74.1 | 74.2* | nt | -0.176
CCS(=O)(=O)CCSc1nc2c(cc1C#N)CCCC2 | 60.6* | -1.8 | 14.2 | 1.12 | nt
CC(C)c1ccc(C(=O)N2CCN(c3cnn(C)c(=O)c3Cl)CC2)cc1 | -4.2 | -0.7 | 23.2 | -0.162 | -0.779
CCOC(=O)c1cnc2ccc(C)cc2c1Nc1ccc(N2CCOCC2)cc1 | 42.9 | -22.2 | 52.5* | nt | nt
COc1ccccc1C(=O)Nc1nnc(-c2ccc(F)cc2)o1 | 9.1 | 0.7 | 15.1 | 0.223 | nt
COc1cc(CNn2c(C)n[nH]c2=S)cc(Cl)c1OCc1ccc(F)cc1 | 70.8* | -19.2 | -0.4 | -0.606 | -0.633
CCc1c(C)nc(/N=C(/NC(=O)c2ccccc2)Nc2ccccc2OC)[nH]c1=O | nt | nt | -2.9 | 0.519 | -0.672
O=S(=O)(c1ccccc1)c1cnn(-c2ccccc2)c1-c1ccc(F)cc1 | 7.3 | -9.3 | 50.1* | -0.875 | nt
O=C(N/N=C/c1c[nH]c2ccccc12)C1CC1(c1ccccc1)c1ccccc1 (stereo not given) | 80.7* | 5.8 | 16.9 | 0.863 | 0.958
CSc1cccc(NC(=S)N(CCC(C)C)C2CCN(C(C)C)CC2)c1 | -8.3 | -1.4 | 41.1 | -0.369 | 0.304
Cc1nc2cccc(C(=O)Oc3ccc([N+](=O)[O-])cc3)c2o1 | 15.1 | -10.5 | -1.9 | -1.09 | -3.74
COc1cccc(C2=CC(c3ccc(N(C)C)cc3)n3nnnc3N2)c1 (stereo not given) | 16.4 | 0.5 | 1.8 | nt | -0.246
CC(NC(=O)CCl)c1ccc(Cl)c(Cl)c1 (stereo not given) | 5.9 | -14.1 | 62.7* | -0.262 | -0.668
CC(=O)NCCOC(=O)Nc1sc(=S)n(C)c1C | -9.3 | -12.5 | -9.6 | 0.814 | 0.269
CCOc1cc(C(=O)N(C)c2ccccc2)cc(OCC)c1OCC | 12.6 | 14.9 | -4.0 | 0.851 | nt
COc1ccccc1Nc1nc(N)nc(CN2CCc3ccccc3C2)n1 | -3.3 | -16.7 | 100.5* | -0.104 | -0.995
O=C(NNC(=S)Nc1ccccc1)c1cccc(Br)c1 | -8.0 | 23.2 | 4.7 | 3.26* | -1.48
O=C(c1ccco1)N1CCN(CC(O)COc2ccc3oc4ccccc4c3c2)CC1 (stereo not given) | 29.9 | -13.8 | 85.3* | -1.08 | nt
Cc1cccc(C)c1NC(=S)NC(=O)CCc1ccccc1 | -1.3 | 0.6 | 93.2* | nt | nt
O=C(NC(c1ccc(Cl)cc1)c1cc(Cl)c2cccnc2c1O)c1cccnc1 (stereo not given) | -0.3 | -7.3 | 99.0* | 1.01 | 1.24
CCNc1nc(Oc2c(Cl)cccc2Cl)cc(C(F)(F)F)n1 | -2.6 | 15.1 | 76.6* | 0.575 | nt
SMILES | WT yeast gro inh | m-calpain inh | Lmaj promast | KCC2 mod | ROMK primary
O=C(c1ccc(Cl)c(Cl)c1)N(Cc1ccco1)c1ccc(O)cc1 | 9.6 | -18.3 | 70.0* | -1.23 | -2.25
COc1ccc(NC(=O)c2c([N+](=O)[O-])c(C(C)(C)C)nn2C)cc1 | nt | -18.3 | nt | -1.04 | nt
CCOC(=O)c1c(C)oc2ccc(OC(=O)c3cccs3)cc12 | 67.9* | 26.1 | -5.4 | -0.516 | -0.0238
CC(=O)c1cccc(CN2CCN(CC=C(C)C)C(CCO)C2)c1 (stereo not given) | nt | 21.3 | nt | 1.25 | nt
Cc1nc(Nc2nc(CSc3nc4ccccc4[nH]3)cc(=O)[nH]2)nc2ccccc12 | -1.1 | -74.4 | 47.1 | -2.31 | nt
CCNS(=O)(=O)c1ccc(NC(=O)Cn2cc([N+](=O)[O-])cn2)cc1 | -21.7 | -18.2 | -7.7 | 0.49 | -0.676
N#Cc1ccc(/C=N/N=C(N)N)cc1 | -5.3 | -10.8 | 78.7* | -0.967 | -0.374
COc1cccc(-c2cc(C(=O)Nc3cc(OC)c(OC)c(OC)c3)no2)c1 | -6.1 | -20.1 | 51.0* | -0.0409 | nt
CC(C)=NNC(=O)CN1C(=O)NC2NC(=O)NC21 (stereo not given) | 1.6 | -13.0 | -6.4 | -1.02 | nt
O=C(COC(=O)C1CCCC1)NCc1ccc(Cl)cc1 | 1.3 | 22.0 | -7.7 | -0.778 | -0.0847
CCn1c(SCc2ccc(F)cc2)nnc1C1CCN(S(=O)(=O)c2ccc(OC)cc2)CC1 | -13.4 | 59.2* | 2.7 | nt | nt
O=c1cnnc(N/N=C/c2ccccn2)[nH]1 | nt | -6.0 | nt | -0.217 | 0.0682
Cc1csc2ncc(C(=O)N3CCc4ccccc43)c(=O)n12 | nt | nt | -5.8 | -2.85* | nt
COc1ccc(C2CCCN2C(=S)Nc2cccc(C)c2)cc1OC (stereo not given) | 9.1 | -13.2 | 6.6 | -1.04 | -0.261
CC(=O)Nc1ccc(Sc2ncnc3scc(-c4ccccc4)c23)cc1 | 78.6* | -26.2 | 1.4 | -1.5 | nt
C=CCc1cc(OC)ccc1OCCOCCN1CCc2ccccc2C1 | 21.4 | 22.0 | 89.9* | -0.509 | -0.986
CC(C)Oc1cccc(C(=O)C2CCCN(Cc3ccc4nonc4c3)C2)c1 (stereo not given) | 29.9 | 13.1 | 83.4* | 0.00456 | 0.0174
CCN1C(=O)/C(=C/C=C2/Sc3ccc4ccccc4c3N2CCO)SC1=S | 8.3 | 7.9 | 65.1* | 1.74 | nt
Cc1ccc(N2CC(=O)N(CC(=O)O)C2=O)cc1 | -2.0 | 4.7 | -4.2 | 0.384 | nt
CC(C)C(=O)Nc1ccc(C(=O)NNC(=S)NC(=O)c2ccccc2[N+](=O)[O-])cc1 | -5.3 | -5.5 | -7.0 | 0.302 | -0.0411
N#Cc1ccc(COn2nnc3ccccc32)cc1 | 28.3 | -5.1 | -7.6 | -0.296 | -0.168
Cc1cc(S(=O)(=O)Nc2c(C)ccc3nsnc23)ccc1F | -0.8 | 20.1 | -2.9 | 0.456 | nt
Cc1nnc(C)c2c(C)n(-c3ccccc3N)c(C)c12 | -1.7 | 1.4 | -0.2 | -1.32 | 0.0394
Cc1cc(-n2c(C)cc(C(=O)CN3C(=O)NC4(CCCCCC4)C3=O)c2C)no1 | -18.2 | -12.5 | 99.6* | nt | nt
CSc1ccc(CN2CCN(Cc3ccccc3)C(CCO)C2)cc1 (stereo not given) | -2.1 | 10.2 | 74.2* | nt | -0.013
O=C1OC(/C=C/c2ccccc2)=NC/1=C\c1cccnc1 | -7.0 | 4.5 | -3.7 | 0.368 | -0.143
Cc1ccc(CCN=c2c([N+](=O)[O-])nn(-c3ccccc3)n2O)cc1 | -6.4 | -7.6 | 46.7 | 0.672 | 0.0407
COc1cc(NC(=O)CCN2CCN(Cc3ccccc3)CC2)cc(OC)c1 | 2.0 | -16.6 | -3.0 | -0.905 | -0.0415
CCOC(=O)CNC(=O)c1c(C)nn(C)c1Cl | -0.8 | 14.8 | -7.8 | 1.17 | 0.985

From PubChem BioAssay
